The list is not random: actives were taken first. Their share in the collection is about 1.5%.
NALP1 inh = blocks the NALP1 inflammasome reconstituted in yeast; S. cerevisiae NALP1/ASC/caspase-1 growth, X-gal OD620, 72 h; inhibition, % at 10 µM; 0.61% of 280,000 active; in the data active = inhibition mostly above about 24%, no sharp cut-off; inactive = mostly below about 32%
HDAC3 inhib = inhibitors of human histone deacetylase 3. O15379. 0.15% of 320,000 active. inhibition, % at 8.3 µM. recombinant HDAC3, fluorogenic peptide/trypsin coupled, fluorescence; in the data active = inhibition above about 26%, passing the limit was not always enough; inconclusive = no clear call, values can overlap the other calls
Target sequence (O15379 whole entry, looked up): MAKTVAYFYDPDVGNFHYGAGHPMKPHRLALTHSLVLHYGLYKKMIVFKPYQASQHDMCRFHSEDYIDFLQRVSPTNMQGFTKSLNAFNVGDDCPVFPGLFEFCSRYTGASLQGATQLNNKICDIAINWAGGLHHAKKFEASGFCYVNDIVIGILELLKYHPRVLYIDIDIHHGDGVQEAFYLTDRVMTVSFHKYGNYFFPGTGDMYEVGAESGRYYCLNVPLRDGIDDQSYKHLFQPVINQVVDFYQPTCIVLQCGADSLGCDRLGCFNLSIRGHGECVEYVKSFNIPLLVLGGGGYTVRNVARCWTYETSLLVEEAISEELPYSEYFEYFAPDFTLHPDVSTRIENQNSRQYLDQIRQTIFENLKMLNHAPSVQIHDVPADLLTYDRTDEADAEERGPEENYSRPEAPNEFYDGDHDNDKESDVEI
PolyA inhibitor = yeast polyadenylation inhibition. S. cerevisiae SKY197-pL101 polyadenylation reporter, beta-gal luminescence; efflux-impaired pdr1/pdr3 knockout yeast; score 100 = 6 SD above DMSO. AID 1875. 0.02% of 300,000 active. activity score, % at 12 µM;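 active = lowest replicate activity score at least 50, where 100 means six control SD above control mean; inconclusive = lowest score under 50 but half or more replicates reach 50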;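 note: yeast exposed to compound for 9 h at 30 °C; higher score means more reporter readthrough which indicates perturbed polyadenylation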
GASC-1 inh = inhibitors of human GASC-1 (JMJD2C) demethylase | Q9H3R0 | AID 2099 | inhibition, % at 2.35 µM | GST-JMJD2C(1-420) H3K9me3 demethylation, DELFIA europium | 0.069% of 330,000 active;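 active = more than half of a compound's replicate wells show inhibition beyond 50%, single wells judged on their own value; inconclusive = some, but no more than half, of replicates pass 50% inhibition; inactive = no replicate passes 50% inhibition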;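 note: signal counts dimethyl H3K9 product captured on neutravidin plate; 0% = median of DMSO wells and 100% = 0.3 times that DMSO median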
Efflux pump mplx = inhibitors of Candida antifungal efflux pumps expressed in yeast | S. cerevisiae Candida pump triplex, Nile Red efflux | inhibition, % at 10 µM | 0.44% of 330,000 active | AID 485275;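 active = plate passing quality check with inhibition over a set limit, or well fluorescence over plate mean plus 4 SD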;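 note: Nile Red retained in pooled yeast measured as flow cytometry median fluorescence; 0% = buffer negative control and 100% = Enniatin B positive control; higher means more Nile Red kept so more efflux inhibition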
NALP3 yeast inh = NALP3 inhibition in yeast | AID 2825 | inhibition, % at 10 µM | 0.39% of 330,000 active | Yeast reconstituted NLRP3/ASC/caspase-1, beta-gal luminescence, 24 h;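 active = inhibition of 50% or more; inactive = inhibition below 50%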;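 note: plate controls were induced DMSO wells for no effect and uninduced yeast grown without galactose for full effect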
Numbers without * were called inactive; ? = inconclusive; nt = no result shown.

SMILES	NALP1 inh	HDAC3 inhib	PolyA inhibitor	GASC-1 inh	Efflux pump mplx	NALP3 yeast inh
N#CCCn1cc(C(=O)N2CCCCC2)c(-c2cccc([N+](=O)[O-])c2)n1	13.8	1.4	1.3	3.6	-0.1	21.3
Cc1nc2c(F)c(F)c(C(F)(F)F)c(F)c2[nH]1	14.0	-2.5	-3.6	10.8	0.2	20.2
CCOC(=O)c1c(NC(C)=O)sc2c(OCC(O)CNC(C)(C)C)c(Br)ccc12 (centres undefined)	26.1*	-5.1	-10.8	0.2	0.1	15.1
N=c1c2c(ncn1Cc1ccco1)Oc1cc(O)ccc1C2c1ccccc1 (centres undefined)	8.7	1.2	4.2	-2.2	0.2	-7.5
Cc1ccc(C(=O)Oc2ccccc2N2C(=O)C3CCC(C)CC3C2=O)cc1 (centres undefined)	15.9	-1.9	-24.8	-6.8	-0.1	-24.9
COc1ccc(-c2nc(N)n(C(=O)c3ccc(C)cc3)n2)cc1	26.2	32.0*	-11.3	9.8	0.1	14.5
CCCn1c(CN2CCN(C(=O)OCC)CC2)nc2cc(NC(=O)CC)ccc21	-2.5	-2.0	20.7	-6.6	0.5	2.4
CCOC(=O)c1nnc(-c2cccs2)nc1NC(C)C	23.9*	5.3	4.1	-1.2	0.1	22.2
CN(CC(=O)NCc1cccnc1)S(=O)(=O)c1ccc2c(c1)c(=O)n(C)c(=O)n2C	43.5*	0.8	33.1	-14.0	0.1	10.9
O=C(CCC(=O)c1ccc[nH]1)c1ccc(Cl)cc1	27.2*	4.2	-12.4	-0.2	0.0	9.0
CCOC(=O)CNC(=O)c1cccnc1	-0.2	-9.5	12.2	-7.7	-0.1	10.7
COc1ccc(C(=O)n2nc(-c3ccco3)nc2N)cc1OC	2.5	nt	-2.2	-32.4	nt	nt
Cc1ccc(C)c(Cn2c(CN(C)Cc3ccccc3)nc3c2c(=O)n(C)c(=O)n3C)c1	40.2*	-8.7	19.2	7.7	0.1	-0.4
COc1ccc(F)cc1S(=O)(=O)NCC(=O)NCc1cc(=O)n(C)c(=O)n1C	12.8	-2.3	1.2	0.8	-0.1	8.3
Cc1ccc(C)c(C(=O)CN2C3=NCCCN3c3ccccc32)c1	33.3*	-6.9	5.2	4.1	0.1	-8.1
O=C(O)c1ccc(NS(=O)(=O)c2ccc(N3C(=O)CCC3=O)cc2)cc1	13.0	0.9	15.1	3.1	0.1	30.5
CCn1cc(CN2CCC(C(=O)Nc3ccc(Oc4ccccc4)nc3)CC2)cn1	34.2*	3.3	0.8	1.9	-0.1	5.0
O=C(CCN1C(=O)/C(=C\c2ccccc2F)SC1=S)N1CCCCC1	-4.7	-12.0	-0.4	4.0	0.0	24.7
O=c1oc(-c2ccccc2Br)nc2ccccc12	0.4	44.5*	-17.5	-1.5	-0.1	28.7
CCc1ccc(NC(=O)COC(=O)CN2C(=O)COc3ccccc32)cc1	40.8*	-1.5	-5.2	-5.8	-0.1	4.2
COc1ccc(NC(=S)N(CCC(C)C)C2CCN(C(C)C)CC2)cc1	9.6	-0.1	-2.0	2.5	0.4	22.2
Cc1nc(-c2ccc3c(c2)OCCCO3)cs1	42.0*	40.8*	8.0	-21.2	0.1	17.4
O=C(Cc1ccc(F)cc1)OCN1C(=O)c2ccccc2C1=O	-0.4	1.0	23.5	-1.0	0.0	20.7
CCCSc1nsc(NC(=O)C(c2ccccc2)c2ccccc2)n1	-12.5	18.7	-15.0	-10.5	0.1	6.6
COC(=O)c1ccc(N2C(=O)CC(N(C)CCc3ccc(OC)c(OC)c3)C2=O)cc1 (centres undefined)	3.0	-7.2	17.2	0.4	0.0	28.3
SMILES	NALP1 inh	HDAC3 inhib	PolyA inhibitor	GASC-1 inh	Efflux pump mplx	NALP3 yeast inh
Cc1ccc(C2=N/C(=C/N3CCOCC3)C(=O)O2)cc1	11.9	0.6	11.0	-0.1	0.1	11.9
O=C(NCc1ccco1)c1ccc(Oc2ccccc2)cc1	40.0*	6.0	14.9	2.6	0.1	34.9
COc1ccccc1N1CCN(CCOc2c(OC)cccc2OC)CC1	27.8*	-4.6	-1.4	-1.8	0.2	7.5
Brc1ccccc1OCCNCc1ccccc1	13.4	7.4	6.6	-3.1	-0.1	31.4
O=C(OCC(=O)N1CCC(Cc2ccccc2)CC1)c1cc(Br)ccc1O	nt	9.3	nt	-0.8	0.0	9.4
O=C(Nc1ccc(F)cc1)c1nc(S(=O)(=O)Cc2ccccc2)ncc1Cl	-12.5	-2.4	-70.1	-0.1	-0.1	31.9
COc1ccc(C2C3=C(N=C4SCC(=O)N42)c2ccccc2CC3)cc1OC (centres undefined)	4.9	-6.3	5.7	-4.7	-0.1	-0.6
O=C(NNC(=O)C1COc2ccccc2O1)c1ccccc1 (centres undefined)	16.8	-3.2	3.6	-1.9	-0.1	-3.3
Cc1ccc(S(=O)(=O)c2c(COC(=O)c3ccccc3Cl)c(-c3ccccc3)nn2C)cc1	42.0*	8.2	-6.0	-5.6	0.1	0.4
Cc1ccc(C)c(S(=O)(=O)/N=C2\C=C(NS(=O)(=O)c3ccccc3)C(=O)c3ccccc32)c1	9.3	1.2	-12.1	13.9	0.1	20.9
COc1ccc(CCNC(=O)CSc2nc3[nH]ncc3c(=O)n2-c2ccccc2OC)cc1OC	34.7*	-1.2	-4.7	-0.8	0.0	-1.7
COc1cc(C(C)=O)ccc1OCC(=O)Nc1ccc2nc(C)sc2c1	nt	3.2	nt	-4.6	-0.1	23.8
CCOC(=O)C(O)(NC(=O)c1cccnc1)C(F)(F)F (centres undefined)	10.7	41.8*	nt	-1.4	-0.1	13.3
C[C@@H](NC(=O)c1nc[nH]c1C(=O)NCc1ccccc1)c1ccccc1	nt	3.6	nt	1.5	0.0	8.8
COc1cc(/C=N/n2cnnc2)ccc1OC(=O)c1ccco1	7.5	27.3*	26.6	3.2	0.1	5.2
CC1=C(C(=O)c2ccccc2)C(c2ccc(O)cc2)NC(=S)N1 (centres undefined)	16.7	-3.8	-0.9	-4.6	0.0	10.8
Cc1nnc(C)c2c(C)n(-c3ccc4ncccc4c3)c(C)c12	25.4*	7.4	-6.5	-17.8	0.0	-6.0
COc1cc(C(=O)COC(=O)c2cc([N+](=O)[O-])ccc2N2CCOCC2)ccc1OC(F)F	nt	11.4	5.2	-2.7	0.0	21.6
CC1CCC2C(=O)N(c3ccc(C(=O)Oc4cccc5cccnc45)cc3)C(=O)C2C1 (centres undefined)	70.9*	-0.2	3.2	1.6	0.1	17.1
COC(=O)[C@H](CC(C)C)NS(=O)(=O)N(Cc1ccccc1)[C@@H](CC(C)C)C(=O)OC	nt	31.3*	nt	6.6	0.0	-3.8
O=C1OC(c2ccccc2)=N/C1=C\C=C\c1ccco1	3.6	41.4*	-3.2	20.6	-0.1	26.4
COc1ccc(NC(=S)N(C(C)C)C2CCN(C(C)C)CC2)cc1Cl	47.3*	8.3	-9.7	-2.8	0.0	7.6

Source: PubChem (several laboratories)
